This assay has as its system Candida albicans SNY425 biofilm. Kind of assay: biofilm OD600 with compound plus antifungal (OD600 (absorbance)); higher = more biofilm remaining.
Setting [1] is: assay detail: disruption of 24-h mature biofilm (compound + antifungal for a second 24 h).
The mark [2] stands for this setting: assay detail: sustained inhibition (compound + antifungal during 90-min adherence and 24-h growth).

The structures appear in SMILES notation. Counter-ions that a name gives are not always drawn. ± gives the uncertainty stated by the source.

With `C[C@H](CS)C(=O)N1CCC[C@H]1C(=O)O` [Captopril] + C[C@@H]1[C@H](O)[C@@H](C)/C=C/C=C/C=C/C=C/C=C/C=C/C=C/[C@H](O[C@@H]2O[C@H](C)[C@@H](O)[C@H](N)[C@@H]2O)C[C@@H]2O[C@](O)(C[C@@H](O)C[C@@H](O)[C@H](O)CC[C@@H](O)C[C@@H](O)CC(=O)O[C@H]1C)C[C@H](O)[C@H]2C(=O)O [amphotericin B] (first compound 12.5 µM), the “biofilm OD600” value amounted to 0.285 ± 0.011 under setting [1] and 0.214 ± 0.0071 under setting [2].
On the same counts, the results for `CCCCCCCCCC(=O)N[C@@H](CCCN=C(N)N)C(=O)N[C@H](C(=O)N[C@@H](CCCCN)C(=O)N[C@@H](CCCN=C(N)N)C(=O)CCl)C(C)C` + C[C@@H]1[C@H](O)[C@@H](C)/C=C/C=C/C=C/C=C/C=C/C=C/C=C/[C@H](O[C@@H]2O[C@H](C)[C@@H](O)[C@H](N)[C@@H]2O)C[C@@H]2O[C@](O)(C[C@@H](O)C[C@@H](O)[C@H](O)CC[C@@H](O)C[C@@H](O)CC(=O)O[C@H]1C)C[C@H](O)[C@H]2C(=O)O [amphotericin B] (first compound 4 µM) are 0.261 ± 0.0041 and 0.188 ± 0.0044.
In the same order, the values of `C[C@]1(Cn2ccnn2)[C@H](C(=O)O)N2C(=O)C[C@H]2S1(=O)=O` [Tazobactam] + OC(Cn1cncn1)(Cn1cncn1)c1ccc(F)cc1F [fluconazole] (first compound 12.5 µM) are 0.283 ± 0.011 and 0.12 ± 0.0072.
In the same order, the values of `CCC[C@@]1(CCc2ccccc2)CC(O)=C([C@H](CC)c2cccc(NS(=O)(=O)c3ccc(C(F)(F)F)cn3)c2)C(=O)O1` [tipranavir] + CC[C@H](C)C[C@H](C)CCCCCCCCC(=O)N[C@H]1C[C@@H](O)[C@@H](NCCN)NC(=O)[C@@H]2[C@@H](O)CCN2C(=O)[C@H]([C@H](O)CCN)NC(=O)[C@H]([C@H](O)[C@@H](O)c2ccc(O)cc2)NC(=O)[C@@H]2C[C@@H](O)CN2C(=O)[C@H]([C@@H](C)O)NC1=O [caspofungin] (first compound 12.5 µM) are 0.268 ± 0.011 and 0.192 ± 0.0071.
Consider `C[C@H](NC(=O)[C@@H]1CCCN1C(=O)[C@@H]1CCCN1C(=O)[C@@H](O)[C@H](N)Cc1ccccc1)C(N)=O` [Apstatin] + OC(Cn1cncn1)(Cn1cncn1)c1ccc(F)cc1F [fluconazole] (first compound 12.5 µM), for which the “biofilm OD600” value turned out to be 0.287 ± 0.01 under setting [1] and 0.118 ± 0.0072 under setting [2].
On the same counts, the results for `N=C(N)Nc1ccc(C(=O)Oc2ccc3cc(C(=N)N)ccc3c2)cc1` [Nafamostat mesylate] + CC[C@H](C)C[C@H](C)CCCCCCCCC(=O)N[C@H]1C[C@@H](O)[C@@H](NCCN)NC(=O)[C@@H]2[C@@H](O)CCN2C(=O)[C@H]([C@H](O)CCN)NC(=O)[C@H]([C@H](O)[C@@H](O)c2ccc(O)cc2)NC(=O)[C@@H]2C[C@@H](O)CN2C(=O)[C@H]([C@@H](C)O)NC1=O [caspofungin] (first compound 12.5 µM) are 0.25 ± 0.0081 and 0.162 ± 0.012.
On the same counts, the results for `N[C@H](C(=O)O)[C@@H]1CC(Cl)=NO1` [Acivicin] + CC[C@H](C)C[C@H](C)CCCCCCCCC(=O)N[C@H]1C[C@@H](O)[C@@H](NCCN)NC(=O)[C@@H]2[C@@H](O)CCN2C(=O)[C@H]([C@H](O)CCN)NC(=O)[C@H]([C@H](O)[C@@H](O)c2ccc(O)cc2)NC(=O)[C@@H]2C[C@@H](O)CN2C(=O)[C@H]([C@@H](C)O)NC1=O [caspofungin] (first compound 4 µM) are 0.296 ± 0.012 and 0.163 ± 0.0049.
On the same counts, the results for `CCN1C(=O)C=CC1=O` [N-Ethylmaleimide] + CC[C@H](C)C[C@H](C)CCCCCCCCC(=O)N[C@H]1C[C@@H](O)[C@@H](NCCN)NC(=O)[C@@H]2[C@@H](O)CCN2C(=O)[C@H]([C@H](O)CCN)NC(=O)[C@H]([C@H](O)[C@@H](O)c2ccc(O)cc2)NC(=O)[C@@H]2C[C@@H](O)CN2C(=O)[C@H]([C@@H](C)O)NC1=O [caspofungin] (first compound 4 µM) are 0.281 ± 0.013 and 0.17 ± 0.0037.
For `CC1(C)C[C@@H]1C(=O)N/C(=C\CCCCSC[C@H](N)C(=O)O)C(=O)O` [Cilastatin] + C[C@@H]1[C@H](O)[C@@H](C)/C=C/C=C/C=C/C=C/C=C/C=C/C=C/[C@H](O[C@@H]2O[C@H](C)[C@@H](O)[C@H](N)[C@@H]2O)C[C@@H]2O[C@](O)(C[C@@H](O)C[C@@H](O)[C@H](O)CC[C@@H](O)C[C@@H](O)CC(=O)O[C@H]1C)C[C@H](O)[C@H]2C(=O)O [amphotericin B] (first compound 12.5 µM), the “biofilm OD600” value worked out at 0.293 ± 0.012 under setting [1] and 0.211 ± 0.015 under setting [2].
In the same order, the values of `CCN1C(=O)C=CC1=O` [N-Ethylmaleimide] + OC(Cn1cncn1)(Cn1cncn1)c1ccc(F)cc1F [fluconazole] (first compound 4 µM) are 0.278 ± 0.0073 and 0.113 ± 0.011.
On the same counts, the results for `Cc1ccc(S(=O)(=O)N[C@@H](Cc2ccccc2)C(=O)CCl)cc1` + CC[C@H](C)C[C@H](C)CCCCCCCCC(=O)N[C@H]1C[C@@H](O)[C@@H](NCCN)NC(=O)[C@@H]2[C@@H](O)CCN2C(=O)[C@H]([C@H](O)CCN)NC(=O)[C@H]([C@H](O)[C@@H](O)c2ccc(O)cc2)NC(=O)[C@@H]2C[C@@H](O)CN2C(=O)[C@H]([C@@H](C)O)NC1=O [caspofungin] (first compound 4 µM) are 0.251 ± 0.011 and 0.152 ± 0.013.
On the same counts, the results for `C[C@H](CS)C(=O)N1CCC[C@H]1C(=O)O` [Captopril] + CC[C@H](C)C[C@H](C)CCCCCCCCC(=O)N[C@H]1C[C@@H](O)[C@@H](NCCN)NC(=O)[C@@H]2[C@@H](O)CCN2C(=O)[C@H]([C@H](O)CCN)NC(=O)[C@H]([C@H](O)[C@@H](O)c2ccc(O)cc2)NC(=O)[C@@H]2C[C@@H](O)CN2C(=O)[C@H]([C@@H](C)O)NC1=O [caspofungin] (first compound 12.5 µM) are 0.286 ± 0.011 and 0.198 ± 0.0082.
For the molecule `CNC(=O)[C@H](Cc1c[nH]c2ccccc12)NC(=O)[C@@H](CC(=O)NO)CC(C)C` + C[C@@H]1[C@H](O)[C@@H](C)/C=C/C=C/C=C/C=C/C=C/C=C/C=C/[C@H](O[C@@H]2O[C@H](C)[C@@H](O)[C@H](N)[C@@H]2O)C[C@@H]2O[C@](O)(C[C@@H](O)C[C@@H](O)[C@H](O)CC[C@@H](O)C[C@@H](O)CC(=O)O[C@H]1C)C[C@H](O)[C@H]2C(=O)O [amphotericin B] (first compound 12.5 µM), the “biofilm OD600” value by setting is: under setting [1], 0.281 ± 0.01; under setting [2], 0.194 ± 0.0098.
In the same order, the values of `CCCCC[C@H](CC(=O)NO)C(=O)N[C@H](C(=O)N1CCC[C@H]1CO)C(C)C` [Actinonin] + C[C@@H]1[C@H](O)[C@@H](C)/C=C/C=C/C=C/C=C/C=C/C=C/C=C/[C@H](O[C@@H]2O[C@H](C)[C@@H](O)[C@H](N)[C@@H]2O)C[C@@H]2O[C@](O)(C[C@@H](O)C[C@@H](O)[C@H](O)CC[C@@H](O)C[C@@H](O)CC(=O)O[C@H]1C)C[C@H](O)[C@H]2C(=O)O [amphotericin B] (first compound 12.5 µM) are 0.255 ± 0.017 and 0.191 ± 0.0077.
On the same counts, the results for `CCOC(=O)c1ccc(OC(=O)CCCCCNC(=N)N)cc1` [Gabexate mesylate] + CC[C@H](C)C[C@H](C)CCCCCCCCC(=O)N[C@H]1C[C@@H](O)[C@@H](NCCN)NC(=O)[C@@H]2[C@@H](O)CCN2C(=O)[C@H]([C@H](O)CCN)NC(=O)[C@H]([C@H](O)[C@@H](O)c2ccc(O)cc2)NC(=O)[C@@H]2C[C@@H](O)CN2C(=O)[C@H]([C@@H](C)O)NC1=O [caspofungin] (first compound 12.5 µM) are 0.26 ± 0.0083 and 0.181 ± 0.006.
In the same order, the values of `CCC[C@@]1(CCc2ccccc2)CC(O)=C([C@H](CC)c2cccc(NS(=O)(=O)c3ccc(C(F)(F)F)cn3)c2)C(=O)O1` [tipranavir] + C[C@@H]1[C@H](O)[C@@H](C)/C=C/C=C/C=C/C=C/C=C/C=C/C=C/[C@H](O[C@@H]2O[C@H](C)[C@@H](O)[C@H](N)[C@@H]2O)C[C@@H]2O[C@](O)(C[C@@H](O)C[C@@H](O)[C@H](O)CC[C@@H](O)C[C@@H](O)CC(=O)O[C@H]1C)C[C@H](O)[C@H]2C(=O)O [amphotericin B] (first compound 12.5 µM) are 0.264 ± 0.0073 and 0.185 ± 0.0069.
Turning to `N[C@H](C(=O)O)[C@@H]1CC(Cl)=NO1` [Acivicin] + C[C@@H]1[C@H](O)[C@@H](C)/C=C/C=C/C=C/C=C/C=C/C=C/C=C/[C@H](O[C@@H]2O[C@H](C)[C@@H](O)[C@H](N)[C@@H]2O)C[C@@H]2O[C@](O)(C[C@@H](O)C[C@@H](O)[C@H](O)CC[C@@H](O)C[C@@H](O)CC(=O)O[C@H]1C)C[C@H](O)[C@H]2C(=O)O [amphotericin B] (first compound 4 µM), the “biofilm OD600” value is, setting by setting: under setting [1], 0.31 ± 0.0054; under setting [2], 0.181 ± 0.006.
On the same counts, the results for `COC(=O)C[C@H](NC(=O)[C@H](C)NC(=O)[C@@H](NC(=O)OCc1ccccc1)C(C)C)C(=O)CF` + CC[C@H](C)C[C@H](C)CCCCCCCCC(=O)N[C@H]1C[C@@H](O)[C@@H](NCCN)NC(=O)[C@@H]2[C@@H](O)CCN2C(=O)[C@H]([C@H](O)CCN)NC(=O)[C@H]([C@H](O)[C@@H](O)c2ccc(O)cc2)NC(=O)[C@@H]2C[C@@H](O)CN2C(=O)[C@H]([C@@H](C)O)NC1=O [caspofungin] (first compound 12.5 µM) are 0.296 ± 0.011 and 0.177 ± 0.0034.
In the same order, the values of `Cc1c(O)cccc1C(=O)N[C@@H](CSc1ccccc1)[C@H](O)CN1C[C@H]2CCCC[C@H]2C[C@H]1C(=O)NC(C)(C)C` [nelfinavir] + C[C@@H]1[C@H](O)[C@@H](C)/C=C/C=C/C=C/C=C/C=C/C=C/C=C/[C@H](O[C@@H]2O[C@H](C)[C@@H](O)[C@H](N)[C@@H]2O)C[C@@H]2O[C@](O)(C[C@@H](O)C[C@@H](O)[C@H](O)CC[C@@H](O)C[C@@H](O)CC(=O)O[C@H]1C)C[C@H](O)[C@H]2C(=O)O [amphotericin B] (first compound 12.5 µM) are 0.237 ± 0.0057 and 0.112 ± 0.01.
